In all, about 16,000 sequences were measured (“rpm ratio (pull-down/input)”: median about 0.94, highest 2% from about 1.7 on). Many of the other results were omitted from the sample, so the highest values are more common in it than they were.

The assay concerns the target T1, MBP-FoxP1dN (Mus musculus, UniProt P58462 326-579).
T1 sequence: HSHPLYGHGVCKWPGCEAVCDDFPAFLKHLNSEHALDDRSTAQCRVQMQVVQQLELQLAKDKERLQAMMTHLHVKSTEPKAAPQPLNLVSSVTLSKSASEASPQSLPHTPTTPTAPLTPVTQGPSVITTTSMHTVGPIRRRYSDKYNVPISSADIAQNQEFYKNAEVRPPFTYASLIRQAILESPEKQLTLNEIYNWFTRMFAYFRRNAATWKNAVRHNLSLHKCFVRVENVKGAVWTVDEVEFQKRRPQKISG
Briefly: PD-seq (MBP pull-down with sequencing); 20 mM Tris-HCl pH 7.5, 100 mM NaCl, 1.5 mM MgCl2, 0.4 uM protein, 0.1 uM dsDNA library, 30 min, room temperature, amylose pull-down; high values mean tight binding. Conditions: protein: recombinant; tags: His6-MBP; chain copies: 2; dsDNA, one strand shown. The gist of the method: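 Binding is the reads-per-million enrichment of pull-down relative to input, pooled across replicates. For this, 0.4 µM His6-MBP-tagged mouse FoxP3 or FoxP1 fragment lacking the N-terminus, made in E. coli, was incubated with 0.1 µM Klenow-filled double-stranded degenerate DNA library for 30 min at room temperature in Tris pH 7.5 buffer with NaCl and MgCl2. Complexes bound to amylose resin were washed three times before proteinase K released the DNA for PCR barcoding and Illumina sequencing.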
For the sequence “GATGATTGTTCTCCCAGCTGATGAATTAAAGGAATCGAGTAAACAAATTTTCCTAATCTTTCTGTTCAAGCGCCATCTAC”, the binding signal was 0.934 RPM ratio (pull-down/input).
As to “GATGATTGTTCTCCCAGCTGATGAATTTCTTTGCTCGAGTAAACAAATTTTCCTAATCTTTCTGTTCAAGCGCCATCTAC”, the binding signal is 0.931 RPM ratio (pull-down/input).
“GATGATTGTTCTCCCAGCTGATGAATTATATTTATCGAGTAAACAAATTTTCCTAATCTTTCTGTTCAAGCGCCATCTAC”: the binding signal is 2.43 RPM ratio (pull-down/input).
“GATGATTGTTCTCCCAGCTGATGAATTTTATTGGTCGAGTAAACAAATTTTCCTAATCTTTCTGTTCAAGCGCCATCTAC”: the binding signal is 1.74 RPM ratio (pull-down/input).
On to “GATGATTGTTCTCCCAGCTGATGAATTTTGAACTTCGAGTAAACAAATTTTCCTAATCTTTCTGTTCAAGCGCCATCTAC”, for which the binding signal was 0.94 RPM ratio (pull-down/input).
As for “GATGATTGTTCTCCCAGCTGATGAATTGTATGTATCGAGTAAACAAATTTTCCTAATCTTTCTGTTCAAGCGCCATCTAC”, the binding signal is 1.67 RPM ratio (pull-down/input).
With “GATGATTGTTCTCCCAGCTGATGAATTAGTTCGTTCGAGTAAACAAATTTTCCTAATCTTTCTGTTCAAGCGCCATCTAC”, the binding signal was 0.937 RPM ratio (pull-down/input).
“GATGATTGTTCTCCCAGCTGATGAATTATACTGCTCGAGTAAACAAATTTTCCTAATCTTTCTGTTCAAGCGCCATCTAC”: the binding signal was 0.951 RPM ratio (pull-down/input).
For “GATGATTGTTCTCCCAGCTGATGAATTGGTTTGTTCGAGTAAACAAATTTTCCTAATCTTTCTGTTCAAGCGCCATCTAC”, the binding signal is 1.13 RPM ratio (pull-down/input).
Regarding “GATGATTGTTCTCCCAGCTGATGAATTACTATTATCGAGTAAACAAATTTTCCTAATCTTTCTGTTCAAGCGCCATCTAC”, the binding signal was 1.87 RPM ratio (pull-down/input).
In the case of “GATGATTGTTCTCCCAGCTGATGAATTTTAGTTTTCGAGTAAACAAATTTTCCTAATCTTTCTGTTCAAGCGCCATCTAC”, the binding signal was 1.4 RPM ratio (pull-down/input).
Consider “GATGATTGTTCTCCCAGCTGATGAATTTGGTATTTCGAGTAAACAAATTTTCCTAATCTTTCTGTTCAAGCGCCATCTAC”, for which the binding signal is 1.07 RPM ratio (pull-down/input).
In the case of “GATGATTGTTCTCCCAGCTGATGAATTTTTCTATTCGAGTAAACAAATTTTCCTAATCTTTCTGTTCAAGCGCCATCTAC”, the binding signal was 0.984 RPM ratio (pull-down/input).
Take “GATGATTGTTCTCCCAGCTGATGAATTAGCATAGTCGAGTAAACAAATTTTCCTAATCTTTCTGTTCAAGCGCCATCTAC”: the binding signal was 0.88 RPM ratio (pull-down/input).
The result for “GATGATTGTTCTCCCAGCTGATGAATTGTTTATATCGAGTAAACAAATTTTCCTAATCTTTCTGTTCAAGCGCCATCTAC” reads 2.47 RPM ratio (pull-down/input); that for “GATGATTGTTCTCCCAGCTGATGAATTTGAGTTATCGAGTAAACAAATTTTCCTAATCTTTCTGTTCAAGCGCCATCTAC”, 1.04 RPM ratio (pull-down/input); that for “GATGATTGTTCTCCCAGCTGATGAATTGCAAACATCGAGTAAACAAATTTTCCTAATCTTTCTGTTCAAGCGCCATCTAC”, 2.29 RPM ratio (pull-down/input).
As to “GATGATTGTTCTCCCAGCTGATGAATTTTATGACTCGAGTAAACAAATTTTCCTAATCTTTCTGTTCAAGCGCCATCTAC”, the binding signal was 0.916 RPM ratio (pull-down/input).
As for “GATGATTGTTCTCCCAGCTGATGAATTCCCGCTTTCGAGTAAACAAATTTTCCTAATCTTTCTGTTCAAGCGCCATCTAC”, the binding signal is 0.937 RPM ratio (pull-down/input).
“GATGATTGTTCTCCCAGCTGATGAATTTGCATTTTCGAGTAAACAAATTTTCCTAATCTTTCTGTTCAAGCGCCATCTAC”: the binding signal is 1.61 RPM ratio (pull-down/input).
The result for “GATGATTGTTCTCCCAGCTGATGAATTCTCTGTTTCGAGTAAACAAATTTTCCTAATCTTTCTGTTCAAGCGCCATCTAC” reads 0.91 RPM ratio (pull-down/input).
As for “GATGATTGTTCTCCCAGCTGATGAATTACAATGTTCGAGTAAACAAATTTTCCTAATCTTTCTGTTCAAGCGCCATCTAC”, the binding signal was 1.4 RPM ratio (pull-down/input).
Consider “GATGATTGTTCTCCCAGCTGATGAATTCTCACAGTCGAGTAAACAAATTTTCCTAATCTTTCTGTTCAAGCGCCATCTAC”, for which the binding signal was 0.875 RPM ratio (pull-down/input).
Consider “GATGATTGTTCTCCCAGCTGATGAATTGATGCCATCGAGTAAACAAATTTTCCTAATCTTTCTGTTCAAGCGCCATCTAC”, for which the binding signal was 1.39 RPM ratio (pull-down/input).
The result for “GATGATTGTTCTCCCAGCTGATGAATTATGTTCTTCGAGTAAACAAATTTTCCTAATCTTTCTGTTCAAGCGCCATCTAC” reads 1.15 RPM ratio (pull-down/input).
Regarding “GATGATTGTTCTCCCAGCTGATGAATTACTATTTTCGAGTAAACAAATTTTCCTAATCTTTCTGTTCAAGCGCCATCTAC”, the binding signal was 2.29 RPM ratio (pull-down/input).
Turning to “GATGATTGTTCTCCCAGCTGATGAATTTAATATGTCGAGTAAACAAATTTTCCTAATCTTTCTGTTCAAGCGCCATCTAC”, the binding signal was 0.979 RPM ratio (pull-down/input).
“GATGATTGTTCTCCCAGCTGATGAATTTTTTTCATCGAGTAAACAAATTTTCCTAATCTTTCTGTTCAAGCGCCATCTAC”: the binding signal is 1.02 RPM ratio (pull-down/input).
Then “GATGATTGTTCTCCCAGCTGATGAATTCCTATTATCGAGTAAACAAATTTTCCTAATCTTTCTGTTCAAGCGCCATCTAC”, with 1.33 RPM ratio (pull-down/input).
The result for “GATGATTGTTCTCCCAGCTGATGAATTTACTAAATCGAGTAAACAAATTTTCCTAATCTTTCTGTTCAAGCGCCATCTAC” reads 1.72 RPM ratio (pull-down/input).
As to “GATGATTGTTCTCCCAGCTGATGAATTATGACTGTCGAGTAAACAAATTTTCCTAATCTTTCTGTTCAAGCGCCATCTAC”, the binding signal is 0.934 RPM ratio (pull-down/input).
“GATGATTGTTCTCCCAGCTGATGAATTCTTATTATCGAGTAAACAAATTTTCCTAATCTTTCTGTTCAAGCGCCATCTAC”: the binding signal is 1.6 RPM ratio (pull-down/input).
In the case of “GATGATTGTTCTCCCAGCTGATGAATTGTTGCATTCGAGTAAACAAATTTTCCTAATCTTTCTGTTCAAGCGCCATCTAC”, the binding signal is 1.87 RPM ratio (pull-down/input).
On to “GATGATTGTTCTCCCAGCTGATGAATTGTATCTGTCGAGTAAACAAATTTTCCTAATCTTTCTGTTCAAGCGCCATCTAC”, for which the binding signal was 1.08 RPM ratio (pull-down/input).
The result for “GATGATTGTTCTCCCAGCTGATGAATTTTTTGTTTCGAGTAAACAAATTTTCCTAATCTTTCTGTTCAAGCGCCATCTAC” reads 1.13 RPM ratio (pull-down/input).

The values above are taken from paper PMC12820563, “FoxP3 forms a head-to-head dimer in vivo and stabilizes its multimerization on adjacent microsatellites”.
